From PubChem BioAssay
Calls of active or inactive are those of the source. Unless noted, no rule for the calls is given here.

What was measured:
[1] = compound effects on lung adenocarcinoma cell viability – A549, calcein-AM fluorescence, 48 h, basal, profiling panel (AID 1162); conditions: higher = more signal; also: test concentration not given here
[2] = compound effects on differentiated 3T3-L1 adipocyte viability – cell-based, 3T3-L1 adipocytes, calcein-AM fluorescence, 48 h, basal, profiling panel (AID 1163); conditions: 3T3-L1 adipocytes viability, higher = more signal; also: test concentration not given here
[3] = compound effects on hepatocellular carcinoma cell viability – HepG2, calcein-AM fluorescence, 48 h, basal, profiling panel (AID 1164); conditions: higher = more signal; also: test concentration not given here
[4] = compound effects on multiple myeloma cell viability – MM1S, calcein-AM fluorescence, 48 h, basal, profiling panel (AID 1165); conditions: higher = more signal; also: test concentration not given here
[5] = calcein-AM signal in unstimulated myeloma cells – cell-based, calcein-AM fluorescence, 48 h, PK04 Diversity Set, profiling panel (AID 1166); conditions: RPMI8226 myeloma viability, higher = more signal;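 also: cells grown under basal conditions without added stimulus; test concentration not given here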
[6] = JC-1 mitochondrial signal, unstimulated HepG2 cells – cell-based, JC-1 fluorescence, 24 h, 100 nL compound, profiling panel (AID 1167); conditions: HepG2 mitochondrial potential, higher = more signal; also: test concentration not given here
[7] = JC-1 mitochondrial signal, unstimulated adipocytes – cell-based, JC-1 fluorescence, 3T3-L1 adipocytes, 24 h, 100 nL compound, profiling panel (AID 1168); conditions: JC-1 mitochondrial fluorescence, higher = more signal, called active from +8 up or from −8 down; also: test concentration not given here
[8] = JC-1 mitochondrial signal, unstimulated myeloma cells – cell-based, JC-1 fluorescence, RPMI8226, 24 h, 100 nL compound, profiling panel (AID 1169); conditions: JC-1 mitochondrial potential fluorescence, higher = more signal; also: test concentration not given here
[9] = JC-1 mitochondrial signal, unstimulated MM1S myeloma – cell-based, JC-1 fluorescence, 24 h, 100 nL compound, profiling panel (AID 1170); conditions: MM1S mitochondrial potential, higher = more signal; also: test concentration not given here
[10] = resazurin metabolic signal in A549 cells – cell-based, resazurin fluorescence, 24 h, PK04 Diversity Set, profiling panel (AID 1171); conditions: A549 viability, higher = more signal, called active from +8 up or from −8 down; also: test concentration not given here
[11] = resazurin metabolic signal in HepG2 cells – cell-based, resazurin fluorescence, 24 h, PK04 Diversity Set, profiling panel (AID 1172); conditions: HepG2 viability, higher = more signal; also: test concentration not given here
[12] = budding yeast growth changes without added modifier – OD600, strain BY4716, 24 h, basal condition, primary screen (AID 1173); conditions: S. cerevisiae BY4716 growth, OD600, 24 h; higher = more signal, called active from +8 up or from −8 down
[13] = viability profiling in MM1S myeloma cells – cell-based, resazurin fluorescence, basal, 24 h, PK04 Diversity Set, profiling panel (AID 1174); conditions: higher = more signal, called active from +8 up or from −8 down; also: test concentration not given here
[14] = molecular target: Dihydroorotate dehydrogenase (quinone), mitochondrial (Plasmodium falciparum (isolate 3D7)) (UniProt Q08210); assay: inhibition of P. falciparum DHODH – biochemical, C-terminal His tag, absorbance 600 nm, primary screen (AID 1175); conditions: PfDHODH enzyme, DCIP absorbance 600 nm; higher = more signal, called active from +8 up or from −8 down;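 also: recombinant parasite enzyme with a five histidine tag at its C terminus; test concentration not given here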
Sequence of Dihydroorotate dehydrogenase (quinone), mitochondrial (Plasmodium falciparum (isolate 3D7)) (Q08210 whole entry, looked up): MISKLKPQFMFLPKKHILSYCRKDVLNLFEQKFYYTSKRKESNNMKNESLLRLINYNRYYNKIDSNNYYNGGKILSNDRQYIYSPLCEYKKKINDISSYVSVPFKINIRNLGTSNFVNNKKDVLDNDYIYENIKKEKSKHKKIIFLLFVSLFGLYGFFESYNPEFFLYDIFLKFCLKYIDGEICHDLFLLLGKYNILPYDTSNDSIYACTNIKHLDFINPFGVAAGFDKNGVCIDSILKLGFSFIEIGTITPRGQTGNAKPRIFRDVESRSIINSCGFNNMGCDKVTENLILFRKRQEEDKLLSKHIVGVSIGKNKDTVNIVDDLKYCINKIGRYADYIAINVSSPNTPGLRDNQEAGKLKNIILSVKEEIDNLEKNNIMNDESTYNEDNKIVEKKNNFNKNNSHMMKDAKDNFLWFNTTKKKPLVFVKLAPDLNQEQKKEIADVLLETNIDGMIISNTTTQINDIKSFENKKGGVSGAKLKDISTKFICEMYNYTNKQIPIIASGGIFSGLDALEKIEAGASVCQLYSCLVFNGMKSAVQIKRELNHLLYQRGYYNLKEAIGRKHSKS

[15] = inhibition of PAO1 biofilm formation – strain PAO1, LB-PBS medium, absorbance 600 nm, primary screen (AID 1176); also: test concentration not given here; conditions: P. aeruginosa PAO1 growth/biofilm, A600, 12 h; higher = more signal
[16] = growth modulation of vineyard yeast isolate – strain RM11-1a, OD600, basal, 24 h, primary screen (AID 1177);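 also: cultures grown under basal conditions with no added stressor; test concentration not given here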; conditions: S. cerevisiae RM11-1a growth, OD600, 24 h; higher = more signal, called active from +8 up or from −8 down
[17] = growth of efflux-deficient E. coli DRC39 – strain DRC39, OD650, 24 h, E. coli filamentation inducers, primary screen (AID 1178);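 also: growth measured as culture turbidity by optical density at 650 nm; test concentration not given here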; conditions: E. coli DRC39 acrAB, higher = more signal, called active from +8 up or from −8 down
[18] = growth of efflux-deficient E. coli DRC39 – strain DRC39, OD650, 48 h, E. coli filamentation inducers, primary screen (AID 1179);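 also: screen aims at cell division blockers that make cells filament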; conditions: E. coli DRC39 delta-acrAB growth, higher = more signal, called active from +8 up or from −8 down
[19] = viability profiling in RPMI8226 myeloma cells – cell-based, resazurin fluorescence, basal, 24 h, PK04 Diversity Set, profiling panel (AID 1180); conditions: higher = more signal;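 also: RPMI8826 multiple myeloma cell line at 5000 cells per well; test concentration not given here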
[20] = molecular target: E3 ubiquitin-protein ligase XIAP (Homo sapiens) (UniProt P98170); assay: small molecules binding XIAP protein – biophysical, small-molecule microarray, fluorescence 635 nm, primary screen (AID 1181); conditions: higher = more signal;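 also: score merges 667 nm emission and signal to noise over triplicate slides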
Sequence of E3 ubiquitin-protein ligase XIAP (Homo sapiens) (P98170 whole entry, looked up): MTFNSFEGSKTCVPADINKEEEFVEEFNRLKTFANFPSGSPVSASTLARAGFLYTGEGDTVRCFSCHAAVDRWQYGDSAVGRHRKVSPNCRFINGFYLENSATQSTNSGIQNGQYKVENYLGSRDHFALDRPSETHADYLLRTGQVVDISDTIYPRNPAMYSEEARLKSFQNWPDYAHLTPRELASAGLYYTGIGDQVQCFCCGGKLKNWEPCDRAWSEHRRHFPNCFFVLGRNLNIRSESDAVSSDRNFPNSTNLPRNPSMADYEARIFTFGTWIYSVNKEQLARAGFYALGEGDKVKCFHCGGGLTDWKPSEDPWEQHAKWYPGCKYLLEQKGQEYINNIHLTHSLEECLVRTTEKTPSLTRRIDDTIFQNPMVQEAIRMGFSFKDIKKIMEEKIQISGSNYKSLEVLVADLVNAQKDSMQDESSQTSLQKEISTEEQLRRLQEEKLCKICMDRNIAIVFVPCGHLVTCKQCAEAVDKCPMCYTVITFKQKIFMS

Row | Compound | z-score [1] | z-score [2] | z-score [3] | z-score [4] | z-score [5] | z-score [6] | z-score [7] | z-score [8] | z-score [9] | z-score [10] | z-score [11] | z-score [12] | z-score [13] | composite z-score [14] | z-score [15] | z-score [16] | z-score [17] | z-score [18] | z-score [19] | composite z-score [20]
1 | CC(C)C[C@@H]1NC(=O)[C@@H]2C[C@H](C(=O)NCCCCCC[N+](C)(C)C)[C@H](c3cccc(OCCO)c3)N2C1=O | -0.895 | 0.137 | -1.16 | -0.131 | -0.585 | -1.48 | 0.229 (inactive) | 0.108 | 0.0386 | -0.483 (inactive) | -0.482 | 0.62 (inactive) | -0.384 (inactive) | -0.317 (inactive) | 0.683 (inactive) | -0.0613 (inactive) | -0.466 (inactive) | -1.15 (inactive) | -0.899 | -0.227
2 | O=C(NCCN1CCOCC1)[C@@H]1c2ccccc2C(=O)N(Cc2ccccc2)[C@H]1c1ccc(CO)cc1 | 0.178 | -0.323 | 0.225 | -0.593 | 0.137 | 2.07 | 0.422 (inactive) | -0.78 | -0.218 | 1.59 (inactive) | 1.15 | 0.476 (inactive) | 0.802 (inactive) | -0.547 (inactive) | -0.838 (inactive) | 0.496 (inactive) | 0.0077 (inactive) | 0.76 (inactive) | 0.822 | -0.0228
3 | C=CCN1C(=O)[C@]2(O[C@H](CCO)[C@@H]([Si](C)(C)c3ccc(OC)cc3)[C@@H]2C)c2cc(N3C(=O)COc4ccccc43)ccc21 | -3.84 | 1.76 | -4.67 | -2.7 | -4.36 | -2.14 | 0.707 (inactive) | -1.06 | -2.25 | -5.62 (inactive) | -5.79 | 0.346 (inactive) | -8.88 (active) | 0.828 (inactive) | -0.34 (inactive) | 2.96 (inactive) | 1.55 (inactive) | 0.68 (inactive) | -6.28 | 0.0356
4 | [N-]=[N+]=Nc1ccccc1C[C@]1(C(=O)NCc2ccccc2)COC(c2ccc(OCCCO)cc2)=N1 | -0.827 | -0.143 | -1.65 | -3.58 | -4.42 | 0.789 | 0.443 (inactive) | -1.17 | -2.33 | -1.41 (inactive) | -0.85 | 0.858 (inactive) | -5.51 (inactive) | 0.363 (inactive) | -0.0837 (inactive) | 2.15 (inactive) | 0.728 (inactive) | 0.161 (inactive) | -4.83 | 0.212
5 | CCOC(=O)C[C@H]1[C@H](OC(=O)c2ccccc2-c2ccccc2)[C@@H](NC(=O)c2ccc3ccccc3n2)c2cc(OCCCO)ccc2N1C(=O)c1ccccc1 | 0.198 | 0.197 | 0.305 | -0.295 | -0.0468 | 0.549 | -0.178 (inactive) | -0.707 | 0.625 | 0.143 (inactive) | -0.412 | 1.16 (inactive) | -0.042 (inactive) | 0.742 (inactive) | -0.165 (inactive) | 1.01 (inactive) | -0.745 (inactive) | -0.916 (inactive) | 0.303 | 0.0153
6 | CCOC(=O)C1=CCN(S(=O)(=O)c2ccc(C)cc2)C1c1ccccc1 (stereo not given) | -0.973 | -0.205 | -0.535 | -0.455 | -1.21 | -1.62 | -0.804 (inactive) | 0.443 | -0.583 | 0.739 (inactive) | -0.17 | 0.218 (inactive) | -0.612 (inactive) | -0.551 (inactive) | 0.449 (inactive) | 0.58 (inactive) | -0.564 (inactive) | -0.359 (inactive) | -1.01 | -0.0957
7 | COC(=O)C(CC#Cc1ccc2c(c1)[C@]1(C(=O)N2)[C@H](c2ccc(OCCO)cc2)N2[C@H](c3ccccc3)[C@H](c3ccccc3)OC(=O)[C@H]2[C@@H]1C(=O)N1CCN(c2ncccn2)CC1)C(=O)OC | -0.824 | -0.661 | 0.228 | -0.966 | -3.72 | -1.01 | 0.525 (inactive) | -1 | -1.55 | 0.352 (inactive) | -0.175 | 1.96 (inactive) | -0.382 (inactive) | -6.39 (inactive) | 3.09 (inactive) | 1.79 (inactive) | 0.452 (inactive) | 0.152 (inactive) | -2.63 | 0.0651
8 | C=C(CCCC)C(=O)CC[C@@H](OC(=O)c1cccnc1)c1ccc(OCCO)cc1 | 0.67 | 0.866 | 0.376 | -3.34 | -2.89 | -0.279 | -0.188 (inactive) | -0.673 | -0.652 | 0.116 (inactive) | -0.211 | -2.75 (inactive) | -1.43 (inactive) | -2.9 (inactive) | 0.543 (inactive) | -0.208 (inactive) | -0.566 (inactive) | -0.547 (inactive) | -2.52 | 0.0542
9 | COCCOC(=O)N1C(=O)[C@@]2(c3cc(C#CCCO)ccc31)[C@H](c1ccccc1OCCO)N1[C@H](c3ccccc3)[C@H](c3ccccc3)OC(=O)[C@H]1[C@@H]2C(=O)N1CCCCCCC1 | 0.66 | 0.961 | 1.03 | 0.115 | -0.004 | 0.454 | 0.339 (inactive) | -0.155 | -1.31 | 0.596 (inactive) | 0.543 | 0.971 (inactive) | -0.649 (inactive) | 0.495 (inactive) | 1.32 (inactive) | 2.11 (inactive) | -0.255 (inactive) | 0.343 (inactive) | 0.484 | 0.236
